Results taken from PubChem BioAssay (NCATS).
A number with no mark means an inactive call. Records with an inconclusive call do not appear. Calls of active or inactive are those of the source. Unless noted, the call rests on the fitted dose curve; in most records, active means well fitted curve in either direction with a large enough effect (not every such curve was filed as active); inconclusive means small, poorly fitted or top-dose-only effect, or another doubt; inactive means flat fitted curve, though single readings scatter.

Tests used:
[1] = target: Lysosomal acid glucosylceramidase (Homo sapiens) (UniProt P04062); test: Glucocerebrosidase-p2 (AID 348; in the data active means potency below about 10 µM; further: potency means the concentration at half of the fitted maximal effect); details: purified GBA, blue fluorogenic substrate, 40 min
Summary of the method: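 Normal human glucocerebrosidase (0.2 nM) with blue fluorogenic substrate (80 uM final) in citrate/phosphate pH 5.9 with 10mM sodium taurocholate, 0.01% tween-20; 40 min RT, NaOH/glycine stop; fluorescence Ex 365/Em 440; AC50 from a titration from 0.6 nM upwards.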

[2] = target: Cytochrome P450 1A2 (Homo sapiens) (UniProt P05177); test: p450-cyp1a2 (AID 410; calls by dose curve; further: potency means the concentration at half of the fitted maximal effect); details: recombinant CYP1A2, luciferin-ME demethylation, luminescence; series mostly up to 57 µM
Summary of the method: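 Luminescent demethylation readout: Luciferin-ME (100uM, equal to Km) turned over by 20nM CYP1A2 for 60 min at room temperature after NADPH regeneration addition, following 10 min compound preincubation. Normalization used 57 uM furafylline as full inhibition.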

[3] = target: Glucocorticoid receptor (Homo sapiens) (UniProt P04150); test: GR-GFP Redistribution (AID 450;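 active means compounds whose dose series gives a full or clear partial fitted curve of increased nuclear translocation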; further: potency means the concentration at half of the fitted maximal effect); details: U2OS GR-GFP nuclear translocation, laser cytometry, 2 h
[4] = target: Glucocorticoid receptor (Homo sapiens) (UniProt P04150); test: GR-EFC Redistribution (AID 451; calls by dose curve; further: potency means the concentration at half of the fitted maximal effect); details: CHO-K1 GR-EFC translocation, beta-gal luminescence, 2 h
Summary of the method: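 CHO-K1 cells stably expressing nuclear-localized β-gal enzyme acceptor and GR fused C-terminally to the enzyme donor fragment; ligand-driven nuclear translocation restores β-gal by complementation. Compounds titrated up to 46 uM final, 2 h at 37 °C; luminescence read.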

[5] = target: Mitogen-activated protein kinase 10 (Mus musculus) (UniProt Q61831); test: JNK3 AlphaScreen Assay (AID 530); details: JNK3 lysate, c-Jun phosphorylation; series mostly up to 57.1 µM;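 further: kinase came from lysate of stimulated human HepG2 cells; signal reports phosphorylation of biotinylated GST-cJun 1-79 at Ser73 with 10 µM ATP; on the % scale 0 is the no-effect control and ±100 the full control effect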
Summary of the method: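 Phosphorylation of biotinylated GST-cJun(1-79) at Ser73 is measured by AlphaScreen proximity luminescence. Enzyme is JNK3 in HepG2 lysates activated with interleukin-1beta and tumor necrosis factor alpha; ATP is 10 uM final.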

[6] = target: 3',5'-cyclic-AMP phosphodiesterase 4B (Homo sapiens) (UniProt Q07343); test: qHTS Assay for Inhibitors of PDE-IV (AID 607; active means well fitted activation curve with a large enough effect in the main read-out, with a control signal flat, not every such curve was filed as active; further: % of control where 0% means no effect); details: HEK293 ACTOne CNG channel cells, membrane potential fluorescence; series mostly up to 22.9 µM
Summary of the method: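 Cell-based read-out of cAMP via a modified cyclic nucleotide-gated channel and membrane potential dye (535/590 nm) in HEK293 cells expressing PDE4 endogenously. Compounds tested up to 22.9 uM final; 100 uM RO 20-1724 reference.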

[7] = target: Cytochrome P450 3A4 (Homo sapiens) (UniProt P08684); test: qHTS Assay for Activators of Cytochrome P450 3A4 (AID 885; active means well fitted curve in the direction sought with a large enough effect; an effect the other way counts as inactive or inconclusive; further: nearly all actives have a fitted effect of over 65% in size); details: recombinant CYP3A4, Luciferin-PPXE luminescence, 60 min; series mostly up to 57.1 µM
Summary of the method: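 Luminescent readout of luciferin formed from 25 uM Luciferin-PPXE (KM level) by 20 nM CYP3A4 in 200 mM KPO4, with 60 min NADPH-driven reaction at room temperature after 10 min compound exposure. Ketoconazole (57 uM) defined 100% inhibition.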

[8] = Primary qHTS for small molecule stabilizers of the endoplasmic reticulum resident proteome: Secreted ER Calcium Modulated Protein (SERCaMP) assay (AID 1508630; active means well fitted curve in the direction sought with a large enough effect; an effect the other way counts as inactive or inconclusive; further: on the % scale 0 is the no-effect control and ±100 the full control effect); details: SH-SY5Y GLuc-SERCaMP (Gaussia luciferase released on ER calcium loss) secretion, thapsigargin, luminescence; series mostly up to 38.4 µM
Summary of the method: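 The SH-SY5Y reporter protocol was run at 3 concentrations up to 38.3 uM (primary) or 11 concentrations (follow-up): 16 h compound, 100 nM thapsigargin for 4 h, then extracellular luciferase luminescence.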

[9] = NFAT Signaling Pathway (AID 444); details: Jurkat NFAT-bla M1, carbachol, beta-lactamase ratio, 5 h; at 7.69 µM (top of the series) unless noted;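 further: carbachol stimulus at about its EC50 of 1 µM final; on the % scale 0 is the no-effect control and ±100 the full control effect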
Summary of the method: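 Jurkat cells carrying an NFAT-driven β-lactamase reporter and co-transfected muscarinic M1 receptor were treated with compound plus carbachol (1 uM final, an EC50 level) for 5 h at 37 °C. CCF4 loading followed for 1 h at RT; 460/530 nm ratio gave %activity.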

[10] = Stat Signaling Pathway (AID 446); details: ME-180 SIE beta-lactamase reporter, IL-6 stimulated, 5 h; at 7.69 µM (top of the series) unless noted;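 further: ME-180 cervical cancer cells given 40 pM IL-6 alongside compound; SIE-controlled beta-lactamase reporter measured as 460/530 nm FRET emission ratio; on the % scale 0 is the no-effect control and ±100 the full control effect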
Summary of the method: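 FRET read-out (405 nm excitation, 460/530 nm emission) of a beta-lactamase reporter under a STAT-inducible element in ME-180 cervical carcinoma cells. Cells with compound receive 40 pM IL-6 for 5 h. Values are normalised to AC90 stimulation and AC90 JAK-inhibitor controls.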

[11] = target: Cytochrome P450 2C9 (Homo sapiens) (UniProt P11712); test: qHTS Assay for Inhibitors and Substrates of Cytochrome P450 2C9 (AID 883; active means well fitted curve in the direction sought with a large enough effect; an effect the other way counts as inactive or inconclusive; further: on the % scale 0 is the no-effect control and ±100 the full control effect; nearly all actives have a fitted effect of over 60% in size); details: recombinant CYP2C9, luciferin-H luminescence, 60 min; series mostly up to 57.1 µM
Summary of the method: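 Human CYP2C9 (10nM) hydroxylated Luciferin-H (100uM, at its KM) to luciferin in 25mM KPO4. Compound was preincubated 10 min at 37C, then NADPH regeneration started a 60 min reaction at 37C. Luminescence was read after detection reagent, normalized to 57uM sulphaphenazole.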

[12] = target: Cytochrome P450 2C19 (Homo sapiens) (UniProt P33261); test: qHTS Assay for Inhibitors and Substrates of Cytochrome P450 2C19 (AID 899; active means well fitted curve in the direction sought with a large enough effect; an effect the other way counts as inactive or inconclusive; further: on the % scale 0 is the no-effect control and ±100 the full control effect; nearly all actives have a fitted effect of over 60% in size); details: recombinant CYP2C19, luciferin-H EGE luminescence; series mostly up to 57.1 µM
Summary of the method: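 Human CYP2C19 (5nM) with Luciferin-H EGE at 10uM (its KM) in 50mM KPO4 was preincubated with compound for 10 min at 37C. NADPH regeneration started a 60 min 37C reaction. Luciferin was read by luminescence, normalized to 57uM ketoconazole.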

[13] = qHTS Assay for Identification of Small Molecule Agonists for Hypoxia Response Element Signaling Pathway (AID 914; active means well fitted activation curve with a large enough effect in the signal ratio, with a control signal flat, not every such curve was filed as active; the % refers to the signal ratio; further: potency means the concentration at half of the fitted maximal effect; on activation: % of control where 0% means no effect); details: ME-180 HRE-bla reporter, beta-lactamase ratio, CoCl2, 17 h; activation: hits give high values
Summary of the method: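 qHTS titration; ME-180 HRE-bla cells; EC50 CoCl2 co-treatment, 17 h at 37 degrees Celsius; CCF4 dye, ex 405nm, em 460nm and 530nm; %Activity from ratio; AC50.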

[14] = AP1 Signaling Pathway (AID 357); details: ME-180 (cervical carcinoma) AP-1-bla reporter, EGF-induced, beta-lactamase ratio, 5 h; at 7.69 µM (top of the series) unless noted
Summary of the method: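 Read-out was the 460nm/530nm emission ratio (excitation 405nm) after CCF4 loading for 2.5 hours at room temperature. Cells carried an AP-1-driven beta-lactamase reporter, were stimulated with EC50 EGF plus compound for 5 hours, and AC50 values came from titrations.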

Chain of Cytochrome P450 1A2 (Homo sapiens) (P05177 whole entry, looked up): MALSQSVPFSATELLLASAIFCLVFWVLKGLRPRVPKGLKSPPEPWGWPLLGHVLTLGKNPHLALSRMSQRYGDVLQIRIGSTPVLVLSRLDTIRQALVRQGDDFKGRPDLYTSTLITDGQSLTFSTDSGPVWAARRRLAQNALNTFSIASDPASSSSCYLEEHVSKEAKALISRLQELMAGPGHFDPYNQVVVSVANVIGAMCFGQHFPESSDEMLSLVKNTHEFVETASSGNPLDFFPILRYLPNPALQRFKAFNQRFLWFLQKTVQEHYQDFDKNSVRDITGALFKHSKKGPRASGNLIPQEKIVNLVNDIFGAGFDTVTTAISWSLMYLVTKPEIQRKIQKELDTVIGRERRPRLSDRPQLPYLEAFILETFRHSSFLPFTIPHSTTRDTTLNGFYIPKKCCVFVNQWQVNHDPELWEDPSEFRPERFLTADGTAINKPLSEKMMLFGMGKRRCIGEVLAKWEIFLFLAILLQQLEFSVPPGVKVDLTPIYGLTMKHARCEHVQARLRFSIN
Chain of Glucocorticoid receptor (Homo sapiens) (P04150 whole entry, looked up, the tested form may be a part): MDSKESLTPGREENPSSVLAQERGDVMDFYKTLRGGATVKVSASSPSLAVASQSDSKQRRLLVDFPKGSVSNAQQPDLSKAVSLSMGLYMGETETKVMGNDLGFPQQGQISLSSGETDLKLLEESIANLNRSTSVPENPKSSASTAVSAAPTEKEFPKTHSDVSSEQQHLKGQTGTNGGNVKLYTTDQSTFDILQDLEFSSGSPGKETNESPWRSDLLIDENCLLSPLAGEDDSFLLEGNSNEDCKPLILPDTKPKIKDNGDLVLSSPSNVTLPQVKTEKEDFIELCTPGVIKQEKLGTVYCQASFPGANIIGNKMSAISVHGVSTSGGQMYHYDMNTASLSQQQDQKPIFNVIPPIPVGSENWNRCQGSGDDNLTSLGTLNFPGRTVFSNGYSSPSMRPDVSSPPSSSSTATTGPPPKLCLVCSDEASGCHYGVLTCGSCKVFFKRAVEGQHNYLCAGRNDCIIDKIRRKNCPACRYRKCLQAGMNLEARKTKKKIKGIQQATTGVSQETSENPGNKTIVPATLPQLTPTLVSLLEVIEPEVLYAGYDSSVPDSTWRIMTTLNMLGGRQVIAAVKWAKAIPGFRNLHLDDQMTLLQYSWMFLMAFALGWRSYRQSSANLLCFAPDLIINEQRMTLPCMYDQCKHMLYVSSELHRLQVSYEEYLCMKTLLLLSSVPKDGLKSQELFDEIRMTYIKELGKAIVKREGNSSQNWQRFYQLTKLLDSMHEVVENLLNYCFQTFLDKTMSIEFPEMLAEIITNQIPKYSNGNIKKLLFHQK
Chain of 3',5'-cyclic-AMP phosphodiesterase 4B (Homo sapiens) (Q07343 whole entry, looked up): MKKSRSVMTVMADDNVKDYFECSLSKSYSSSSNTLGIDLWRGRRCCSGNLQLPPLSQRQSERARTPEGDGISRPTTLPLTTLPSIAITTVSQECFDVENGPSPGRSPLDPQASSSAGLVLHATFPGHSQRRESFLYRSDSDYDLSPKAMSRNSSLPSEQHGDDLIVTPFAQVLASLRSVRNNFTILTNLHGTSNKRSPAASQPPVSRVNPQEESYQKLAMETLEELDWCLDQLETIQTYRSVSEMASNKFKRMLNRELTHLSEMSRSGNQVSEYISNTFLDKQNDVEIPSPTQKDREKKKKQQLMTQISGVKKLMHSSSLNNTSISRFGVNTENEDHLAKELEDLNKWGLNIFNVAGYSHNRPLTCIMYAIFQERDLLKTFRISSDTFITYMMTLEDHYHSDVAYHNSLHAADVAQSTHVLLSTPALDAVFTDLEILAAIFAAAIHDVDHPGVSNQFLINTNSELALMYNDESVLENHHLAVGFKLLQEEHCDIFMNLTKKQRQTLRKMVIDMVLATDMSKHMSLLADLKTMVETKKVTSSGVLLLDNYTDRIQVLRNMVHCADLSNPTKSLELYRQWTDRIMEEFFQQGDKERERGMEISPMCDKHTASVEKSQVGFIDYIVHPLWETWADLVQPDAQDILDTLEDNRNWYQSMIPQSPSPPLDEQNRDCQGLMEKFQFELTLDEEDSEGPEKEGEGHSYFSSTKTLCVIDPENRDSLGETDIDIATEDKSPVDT
Chain of Lysosomal acid glucosylceramidase (Homo sapiens) (P04062 whole entry, looked up): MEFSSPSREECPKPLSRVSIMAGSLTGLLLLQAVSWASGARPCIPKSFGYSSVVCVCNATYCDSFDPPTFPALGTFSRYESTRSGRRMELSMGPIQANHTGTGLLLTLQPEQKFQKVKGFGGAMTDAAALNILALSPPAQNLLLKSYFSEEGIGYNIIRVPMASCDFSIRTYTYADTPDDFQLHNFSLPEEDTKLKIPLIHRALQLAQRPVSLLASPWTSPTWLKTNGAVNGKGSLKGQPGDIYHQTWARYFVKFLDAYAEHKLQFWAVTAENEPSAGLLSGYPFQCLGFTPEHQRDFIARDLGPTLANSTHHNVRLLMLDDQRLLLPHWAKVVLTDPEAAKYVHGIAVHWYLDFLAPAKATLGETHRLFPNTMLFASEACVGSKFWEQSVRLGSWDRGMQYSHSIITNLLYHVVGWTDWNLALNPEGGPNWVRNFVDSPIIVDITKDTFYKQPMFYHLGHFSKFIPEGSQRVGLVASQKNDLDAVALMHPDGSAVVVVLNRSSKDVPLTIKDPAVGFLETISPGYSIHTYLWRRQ
Chain of Cytochrome P450 3A4 (Homo sapiens) (P08684 whole entry, looked up): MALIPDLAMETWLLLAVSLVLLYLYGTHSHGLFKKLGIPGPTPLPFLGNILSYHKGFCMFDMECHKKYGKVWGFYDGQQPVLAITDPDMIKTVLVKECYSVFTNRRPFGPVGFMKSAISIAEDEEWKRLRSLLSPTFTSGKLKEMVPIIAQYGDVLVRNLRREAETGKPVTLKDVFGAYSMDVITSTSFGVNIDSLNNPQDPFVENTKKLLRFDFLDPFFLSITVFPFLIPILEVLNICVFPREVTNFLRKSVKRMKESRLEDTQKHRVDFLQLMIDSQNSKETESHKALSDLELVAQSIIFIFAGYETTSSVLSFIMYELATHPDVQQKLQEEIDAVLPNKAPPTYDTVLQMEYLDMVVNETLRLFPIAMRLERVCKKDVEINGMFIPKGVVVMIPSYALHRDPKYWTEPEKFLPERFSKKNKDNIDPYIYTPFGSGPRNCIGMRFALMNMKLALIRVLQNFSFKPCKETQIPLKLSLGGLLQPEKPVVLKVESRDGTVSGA
Chain of Cytochrome P450 2C9 (Homo sapiens) (P11712 whole entry, looked up): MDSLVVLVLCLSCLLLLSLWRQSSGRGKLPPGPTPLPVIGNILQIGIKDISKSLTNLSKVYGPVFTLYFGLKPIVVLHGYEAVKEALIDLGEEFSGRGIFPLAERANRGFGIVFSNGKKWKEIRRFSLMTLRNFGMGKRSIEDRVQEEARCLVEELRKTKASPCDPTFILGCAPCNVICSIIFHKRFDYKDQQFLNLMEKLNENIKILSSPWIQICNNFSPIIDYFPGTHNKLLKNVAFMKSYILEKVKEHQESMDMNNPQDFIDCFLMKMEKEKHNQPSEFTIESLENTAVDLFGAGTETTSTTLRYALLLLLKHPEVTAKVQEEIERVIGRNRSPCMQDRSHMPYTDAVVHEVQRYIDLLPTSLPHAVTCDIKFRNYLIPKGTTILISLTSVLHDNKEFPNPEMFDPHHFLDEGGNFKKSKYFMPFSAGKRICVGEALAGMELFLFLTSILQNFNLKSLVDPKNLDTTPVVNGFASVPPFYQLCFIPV
Chain of Cytochrome P450 2C19 (Homo sapiens) (P33261 whole entry, looked up): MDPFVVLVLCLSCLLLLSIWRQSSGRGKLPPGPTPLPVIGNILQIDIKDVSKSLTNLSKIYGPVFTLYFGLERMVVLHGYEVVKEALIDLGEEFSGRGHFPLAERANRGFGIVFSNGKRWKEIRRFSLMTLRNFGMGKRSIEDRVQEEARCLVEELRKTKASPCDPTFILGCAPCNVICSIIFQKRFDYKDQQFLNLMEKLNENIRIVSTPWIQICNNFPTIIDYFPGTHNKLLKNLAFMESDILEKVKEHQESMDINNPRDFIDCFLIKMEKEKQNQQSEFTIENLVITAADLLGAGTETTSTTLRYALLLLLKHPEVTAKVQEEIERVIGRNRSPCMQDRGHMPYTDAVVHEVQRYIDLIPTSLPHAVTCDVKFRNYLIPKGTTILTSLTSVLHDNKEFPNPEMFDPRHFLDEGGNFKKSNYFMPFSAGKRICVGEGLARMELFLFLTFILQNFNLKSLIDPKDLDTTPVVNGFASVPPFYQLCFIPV

Structure (SMILES) | Potency [1] [µM] | Potency [2] | Potency [3] [µM] | Potency [4] [µM] | Potency [5] | Potency [6] | Potency [7] | outcome [8] | activity change, negative = inhibition [9] [%] | activity, negative = inhibition [10] [%] | Potency [11] | Potency [12] | activation [13] [%] | activity change, negative = inhibition [14] [%] | Potency [13]
COc1ccc(-c2nc3cnc(N4CCNCC4)nc3n(C)c2=O)cc1 | > 11.4 | 12.6 µM (active) | > 9.22 | > 46 | inactive | inactive | inactive | inactive | – | – | – | – | – | – | –
CCNc1ncc2nc(-c3ccc(Cl)cc3)c(=O)n(-c3ccccc3)c2n1 | > 11.4 | 1 µM (active) | > 9.22 | > 46 | inactive | – | – | inactive | – | – | – | – | – | – | –
COc1ncc2nc(C)c(=O)n(CCC#N)c2n1 | > 11.4 | 15.8 µM (active) | > 9.22 | > 46 | inactive | inactive | – | inactive | -6.19 | -5.09 | inactive | inactive | 7.94 | – | –
COc1cccc(Nc2ncc3nc(CCc4ccccc4)c(=O)n(C4CC4)c3n2)c1 | > 11.4 | 5.01 µM (active) | > 9.22 | > 46 | inactive | – | inactive | inactive | – | -19.3 | – | – | – | – | –
O=c1c(-c2cccs2)nc2cnc(Oc3ccccc3)nc2n1-c1ccccc1 | > 11.4 | – | > 9.22 | > 46 | inactive | – | – | inactive | – | – | – | – | – | 3.02 | 2.51 µM (active)
CCNc1ncc2nc(-c3ccc(Cl)cc3)c(=O)n(C3CC3)c2n1 | > 11.4 | 0.501 µM (active) | > 9.22 | > 46 | inactive | inactive | – | inactive | -4.85 | – | – | – | – | – | 0.398 µM (active)
O=c1cnc2cnc(Nc3ccccc3)nc2n1C[C@H]1CCCO1 | > 11.4 | 0.794 µM (active) | > 9.22 | > 46 | – | inactive | inactive | inactive | – | – | – | – | – | – | –
O=C(c1ccncc1)N1CCC2(CCCN(c3ncccn3)C2)CC1 | > 11.4 | – | – | – | inactive | inactive | – | inactive | – | 5.19 | – | – | – | -5.83 | –
O=c1c(-c2ccc(Cl)cc2)nc2cncnc2n1Cc1ccc(F)cc1 | > 11.4 | – | > 9.22 | > 46 | inactive | inactive | inactive | inactive | 5.72 | -2.95 | – | – | – | – | –
